This is an account of results in PubChem BioAssay (NCI).

The structures appear in SMILES notation. Where “and” joins values, the source holds several entries; their conditions need not be identical. Identical values can stand only once. About 83,000 compounds went through this panel and 20% of them were active in at least one assay; those are over-represented in the sample as a whole.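 Cells were grown in 96-well plates and exposed to the test compound at a single concentration for 48 hours; results are reported as percent growth, with values below 10 considered active.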 Calls of active or inactive are those of the source.

Common to all, as to assay: NCI-60 one-dose screen, 48 h (100 = growth as untreated, 0 = no growth, -100 = all killed)
The subject of one assay is NCI-H23 lung. To be noted: 10 µM.
A further assay has as its system NCI-H226 lung. To be noted: 10 µM.
In a further assay the test system is NCI-H322M lung. To be noted: 10 µM.
A further assay relates to HOP-62 NSCLC. The settings on record: 10 µM.
For a further assay, the system named is HOP-92 NSCLC. To be noted: 10 µM.
For another assay, the system named is NCI-H522 lung. The settings on record: 10 µM unless noted.
The next assay relates to A549/ATCC NSCLC. To be noted: 10 µM.
For another assay, the system named is 786-0 renal. The settings on record: 10 µM.
The subject of the next assay is COLO 205 colon. The settings on record: 10 µM.
In a further assay the test system is DU-145 prostate. To be noted: 10 µM unless noted.
A further assay concerns K-562 leukemia. The settings on record: 10 µM.
Another assay has as its system MALME-3M melanoma. The settings on record: 10 µM.
In the next assay the test system is MDA-MB-231 breast. The settings on record: 10 µM.
Another assay relates to RXF 393 renal. The settings on record: 10 µM unless noted.
In another assay the test system is SF-268 CNS. The settings on record: 10 µM.
The next assay deals with SF-539 CNS. To be noted: 10 µM.
The subject of a further assay is UACC-257 melanoma. To be noted: 10 µM.
The subject of the next assay is M14 melanoma. The settings on record: 10 µM.
The next assay has as its system SF-295 CNS. To be noted: 10 µM.
Another assay deals with NCI-H460 lung. To be noted: 10 µM.

As to `NNc1c2ccccc2nc2ccccc12`, the growth with NCI-H23 lung was 47.4% (inactive); in the assay on NCI-H226 lung, 48.5% (inactive); in the assay with NCI-H322M lung, 75.9% (inactive); in the assay with HOP-62 NSCLC it was 64.6% (inactive); in the assay with HOP-92 NSCLC, 88.1% (inactive); with NCI-H522 lung, 33.2% (inactive). For the same molecule, the growth in the assay on A549/ATCC NSCLC is 23.6% (inactive); in the assay on 786-0 renal, 34.2% (inactive); in the assay on COLO 205 colon it was 67.6% (inactive); with DU-145 prostate, 66% (inactive); with K-562 leukemia, 49.2% (inactive); in the assay with MALME-3M melanoma it was 62.5% (inactive). Also, the growth with MDA-MB-231 breast is 65.2% (inactive); with RXF 393 renal it was 72.8% (inactive); with SF-268 CNS it was 50.1% (inactive); in the assay with SF-539 CNS, 42.8% (inactive); with UACC-257 melanoma it was 34.9% (inactive); in the assay with M14 melanoma, 66.4% (inactive).

Take `CCCCCCCCCCCCSC(=NC)NC`: the growth is 35.4% (inactive) and 54.9% (inactive) in the assay with NCI-H23 lung; 66.3% (inactive) and 79.1% (inactive) in the assay with NCI-H226 lung; 52.8% (inactive) and 95.6% (inactive) in the assay with NCI-H322M lung; 76.3% (inactive) and 87.2% (inactive) with HOP-62 NSCLC; -1.15% (active) and 36% (inactive) in the assay with HOP-92 NSCLC; 57.7% (inactive) and 85% (inactive) with NCI-H522 lung. The growth with A549/ATCC NSCLC is 64.4% (inactive) and 87.7% (inactive); with 786-0 renal, -23.8% (active) and 62.9% (inactive); in the assay on COLO 205 colon, -85.4% (active) and -86.3% (active); in the assay with DU-145 prostate, 41.3% (inactive) and 75.6% (inactive); in the assay on K-562 leukemia, 3.08% (active) and 2.7% (active); in the assay on MALME-3M melanoma it was 40% (inactive) and 72.8% (inactive). The growth with MDA-MB-231 breast is -28.3% (active) and 40.4% (inactive); in the assay with RXF 393 renal it was 40.9% (inactive) and 70.6% (inactive); with SF-268 CNS it was 40.9% (inactive) and 74.9% (inactive); with SF-295 CNS, 4.6% (active) and 65% (inactive); in the assay with SF-539 CNS, 29.3% (inactive) and 55.4% (inactive); with UACC-257 melanoma, 66.4% (inactive) and 98.2% (inactive). Also, the growth in the assay on M14 melanoma is -19.2% (active) and 60.6% (inactive).

As to `CC(=O)Nc1cc(C)ccc1C`, the growth in the assay with NCI-H23 lung is 95.1% (inactive); in the assay on NCI-H226 lung it was 98.7% (inactive); in the assay on NCI-H322M lung, 96% (inactive); in the assay with HOP-62 NSCLC it was 107% (inactive); in the assay with HOP-92 NSCLC it was 106% (inactive); with NCI-H522 lung it was 96.1% (inactive). Moreover, the growth with A549/ATCC NSCLC was 100% (inactive); with 786-0 renal it was 106% (inactive); with COLO 205 colon, 102% (inactive); with DU-145 prostate it was 112% (inactive); in the assay on K-562 leukemia, 102% (inactive); in the assay with MALME-3M melanoma, 92.9% (inactive). The growth in the assay with MDA-MB-231 breast was 112% (inactive); with RXF 393 renal, 105% (inactive); with SF-268 CNS, 101% (inactive); with SF-295 CNS, 101% (inactive); in the assay on SF-539 CNS, 96.8% (inactive); in the assay on UACC-257 melanoma, 101% (inactive). Moreover, the growth with M14 melanoma was 101% (inactive).

As for `OCC(O)C(O)C(O)C(/C=N/Nc1ccccc1)=N/Nc1ccccc1` (stereo not drawn), the growth was 93.1% (inactive) in the assay with NCI-H23 lung; 91.4% (inactive) in the assay on NCI-H226 lung; 68.9% (inactive) in the assay with NCI-H322M lung; 70.2% (inactive) with HOP-62 NSCLC; 75.1% (inactive) in the assay on HOP-92 NSCLC; 55.5% (inactive) with NCI-H522 lung. The growth is 87.3% (inactive) with A549/ATCC NSCLC; 107% (inactive) in the assay with 786-0 renal; 96.5% (inactive) in the assay on COLO 205 colon; 89.1% (inactive) with DU-145 prostate; 67.1% (inactive) with K-562 leukemia; 101% (inactive) in the assay with MALME-3M melanoma. The growth with MDA-MB-231 breast was 79.7% (inactive); in the assay on RXF 393 renal it was 86.7% (inactive); in the assay on SF-268 CNS, 75.5% (inactive); in the assay on SF-295 CNS it was 83.6% (inactive); in the assay on SF-539 CNS, 91.3% (inactive); with UACC-257 melanoma, 104% (inactive). Besides, in the assay on M14 melanoma, the growth was 87.5% (inactive).

In the case of `CCN(CC)c1ccc(NC(C(=O)c2ccccc2)c2ccccc2)cc1` (stereo not drawn), the growth in the assay on NCI-H23 lung was 44.4% (inactive); in the assay on NCI-H226 lung, 60.1% (inactive); with NCI-H322M lung, 82.9% (inactive); in the assay with HOP-62 NSCLC it was 123% (inactive); in the assay on HOP-92 NSCLC, 73.7% (inactive); with NCI-H522 lung it was 21.8% (inactive). Further, the growth with A549/ATCC NSCLC is 92.5% (inactive); in the assay with 786-0 renal, -57.1% (active); in the assay on COLO 205 colon, 20.5% (inactive); in the assay on DU-145 prostate, 24.4% (inactive); in the assay on K-562 leukemia, 10.4% (inactive); in the assay on MALME-3M melanoma, 28.7% (inactive). In addition, the growth in the assay on MDA-MB-231 breast was -34.1% (active); with RXF 393 renal, 4.61% (active); with SF-268 CNS, -22.8% (active); in the assay on SF-295 CNS, 61.2% (inactive); with SF-539 CNS, -50.1% (active); in the assay with UACC-257 melanoma it was 68.3% (inactive). Further, the growth in the assay on M14 melanoma was 22.8% (inactive).

Regarding `N=S(c1ccccc1[N+](=O)[O-])c1ccccc1[N+](=O)[O-]`, the growth was 83.9% (inactive) in the assay on NCI-H23 lung; 52.7% (inactive) with NCI-H226 lung; 93.4% (inactive) in the assay on NCI-H322M lung; 124% (inactive) with HOP-62 NSCLC; 104% (inactive) in the assay on NCI-H460 lung; -1.88% (active) with HOP-92 NSCLC. Moreover, the growth in the assay with NCI-H522 lung was -77.5% (active); in the assay with A549/ATCC NSCLC it was 90.3% (inactive); with 786-0 renal it was 39.7% (inactive); with COLO 205 colon, 2.39% (active); in the assay with DU-145 prostate, 80.4% (inactive); in the assay with K-562 leukemia, 1.79% (active). In addition, the growth in the assay on MALME-3M melanoma was 74.5% (inactive); in the assay with MDA-MB-231 breast, 91.4% (inactive); with RXF 393 renal, 79% (inactive); in the assay with SF-268 CNS, 90.2% (inactive); in the assay with SF-295 CNS it was 99.5% (inactive); in the assay on SF-539 CNS it was 39.2% (inactive). For the same molecule, the growth was 89.7% (inactive) in the assay with UACC-257 melanoma and 60.2% (inactive) with M14 melanoma.

On to `CCCC1CCC(=C2C(=O)CCC2=O)O1` (stereo not drawn), for which the growth in the assay on NCI-H23 lung is 102% (inactive) and 98.7% (inactive); in the assay on NCI-H226 lung, 102% (inactive) and 108% (inactive); with NCI-H322M lung, 90.9% (inactive) and 96.9% (inactive); in the assay on HOP-62 NSCLC, 90.6% (inactive) and 101% (inactive); in the assay on HOP-92 NSCLC, 103% (inactive); with NCI-H522 lung, 121% (inactive) and 83.9% (inactive). The growth in the assay with A549/ATCC NSCLC is 110% (inactive) and 97.5% (inactive); with 786-0 renal it was 105% (inactive) and 92.9% (inactive); in the assay with COLO 205 colon it was 100% (inactive) and 99.2% (inactive); with DU-145 prostate, 102% (inactive) and 92.3% (inactive); in the assay on K-562 leukemia, 145% (inactive) and 121% (inactive); in the assay on MALME-3M melanoma, 103% (inactive) and 101% (inactive). Besides, the growth in the assay on MDA-MB-231 breast was 102% (inactive) and 101% (inactive); with RXF 393 renal, 103% (inactive) and 97.7% (inactive); with SF-268 CNS, 100% (inactive) and 107% (inactive); in the assay with SF-295 CNS it was 97.3% (inactive) and 89.8% (inactive); with SF-539 CNS it was 92.7% (inactive) and 96.7% (inactive); in the assay with UACC-257 melanoma it was 106% (inactive) and 95.3% (inactive). Besides, the growth in the assay on M14 melanoma is 100% (inactive) and 74.4% (inactive).
